Test systems include DU-145 prostate; K-562 leukemia; MDA-MB-231 breast; RXF 393 renal; SF-268 CNS; SF-295 CNS; SF-539 CNS; UACC-257 melanoma; M14 melanoma; MALME-3M melanoma.
What all share (test): NCI-60 one-dose screen, 48 h (100 = growth as untreated, 0 = no growth, -100 = all killed)
Details in all cases: 10 µM

The values that follow come from PubChem BioAssay (NCI).

The panel holds about 83,000 compounds, 20% with a hit somewhere; the sample as a whole holds those more often.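 Method: cells in 96-well plates; compound added at one concentration; 48 h incubation; percent growth measured; values under 10 scored active.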 Values without a mark were called inactive. Active and inactive are the calls of the source.

Take `CCOC(=O)Nc1nn[nH]n1`: the growth was 108% with DU-145 prostate; 110% with K-562 leukemia; 104% in the assay with MDA-MB-231 breast; 105% in the assay with RXF 393 renal; 100% in the assay with SF-268 CNS; 106% in the assay with SF-295 CNS. For the same molecule, the growth in the assay on SF-539 CNS is 97.7%; in the assay with UACC-257 melanoma, 116%; with M14 melanoma, 95.3%.

Consider `CCOC(=O)c1ccc(Nc2sc(C(=O)c3cccc([N+](=O)[O-])c3)c(N)c2C#N)cc1`, for which the growth was 29.2% in the assay with DU-145 prostate; 16.1% in the assay with K-562 leukemia; 45.9% in the assay on MDA-MB-231 breast; 15.8% in the assay on RXF 393 renal; 44.4% in the assay on SF-268 CNS; -44.3% (active) with SF-295 CNS. Also, the growth in the assay with SF-539 CNS was 1.59% (active); with UACC-257 melanoma, 17.4%; in the assay on M14 melanoma, 24%.

Turning to `CCCC(=O)Nc1ccc2c(c1)CN1C(=O)c3ccccc3C1=N2`, the growth with DU-145 prostate was 101%; in the assay with K-562 leukemia it was 102%; with MDA-MB-231 breast it was 103%; in the assay with RXF 393 renal, 109%; with SF-268 CNS, 101%; in the assay with SF-295 CNS, 86.7%. Also, the results for the growth with SF-539 CNS, in the assay on UACC-257 melanoma and in the assay on M14 melanoma were 89.6%, 102% and 113%, respectively.

With `Cc1ccc(/C=C2\SC(=S)N(c3ccc(F)cc3)C2=O)o1`, the growth is 95.5% with DU-145 prostate; 77.8% in the assay with K-562 leukemia; 77% with MALME-3M melanoma; 75% with RXF 393 renal; 73% with SF-295 CNS; 73.9% in the assay on SF-539 CNS. In addition, the growth in the assay on UACC-257 melanoma is 102%; in the assay with M14 melanoma it was 87.5%.

For the molecule `Cc1ccc(C)n1-c1ccsc1C(=O)NNC(=O)C(Cl)Cl`, the growth in the assay with DU-145 prostate was 109%; with K-562 leukemia it was 97.8%; in the assay on MALME-3M melanoma, 93.2%; in the assay with RXF 393 renal, 114%; in the assay on SF-295 CNS, 101%; in the assay on SF-539 CNS, 102%. Also, the results for the growth with UACC-257 melanoma and in the assay with M14 melanoma were 98.2% and 106%, respectively.

For `C=CCc1cc(C(C)=O)cc(OC)c1O`, the growth is 105% with DU-145 prostate; 107% with K-562 leukemia; 92.1% in the assay on MDA-MB-231 breast; 95.5% with RXF 393 renal; 96.8% in the assay on SF-268 CNS; 119% in the assay on SF-295 CNS. Also, the figures for the growth in the assay with SF-539 CNS, with UACC-257 melanoma and in the assay with M14 melanoma were 125%, 99% and 105%, respectively.

Regarding `CN(c1ccccc1)c1ncnc2c1ncn2C`, the growth in the assay with DU-145 prostate was 108%; in the assay with K-562 leukemia, 103%; with MDA-MB-231 breast, 109%; in the assay with RXF 393 renal it was 122%; in the assay on SF-268 CNS it was 97.5%; in the assay on SF-295 CNS, 109%. Moreover, the growth was 107% with SF-539 CNS, 87.9% in the assay with UACC-257 melanoma and 104% in the assay with M14 melanoma.

As to `O=C1C=CC(=O)N1c1ccc(I)cc1Cl`, the growth in the assay on DU-145 prostate is 110%; with K-562 leukemia it was 114%; with MDA-MB-231 breast, 107%; in the assay with RXF 393 renal, 110%; in the assay with SF-268 CNS, 126%; with SF-539 CNS, 97.1%. Besides, the growth with UACC-257 melanoma was -2.76% (active).

For `Cc1nc2ccccc2c(C(=O)O)c1O`, the growth in the assay with DU-145 prostate is 127%; in the assay on K-562 leukemia, 127%; in the assay with MDA-MB-231 breast, 101%; in the assay on RXF 393 renal, 107%; in the assay with SF-268 CNS, 110%; in the assay on SF-539 CNS, 98.1%. Moreover, the growth in the assay with UACC-257 melanoma was 96.7%; with M14 melanoma it was 90.3%.

With `CC1(C)S(=O)(=O)OCCOS1(=O)=O`, the growth in the assay with DU-145 prostate was 107%; with K-562 leukemia it was 100%; with MALME-3M melanoma it was 94.5%; with RXF 393 renal it was 114%; with SF-295 CNS it was 97.7%; with SF-539 CNS it was 100%. The growth was 82.2% with UACC-257 melanoma and 100% in the assay on M14 melanoma.

Turning to `CCCCCCCCCCCCCC(=O)Oc1ccc[nH]c1=O`, the growth was 103% with DU-145 prostate; 90% in the assay with K-562 leukemia; 95.2% in the assay on MALME-3M melanoma; 113% in the assay on RXF 393 renal; 97.1% in the assay with SF-295 CNS; 99% in the assay with SF-539 CNS. Besides, the growth in the assay on UACC-257 melanoma is 84.3%; in the assay with M14 melanoma, 101%.

In the case of `Cc1ccc(N)cc1[N+](=O)[O-]`, the growth is 115% in the assay with DU-145 prostate; 108% with K-562 leukemia; 122% with MDA-MB-231 breast; 114% in the assay with RXF 393 renal; 114% with SF-268 CNS; 105% in the assay with SF-295 CNS. Also, the growth in the assay with SF-539 CNS is 113%; in the assay with UACC-257 melanoma, 98.7%; in the assay with M14 melanoma, 99.8%.

Take `CCCCC1(CC)COC(CCC)OC1` (configuration not stated): the growth in the assay with DU-145 prostate is 102%; in the assay on K-562 leukemia, 106%; with MDA-MB-231 breast, 106%; in the assay with RXF 393 renal it was 101%; with SF-268 CNS, 98.6%; with SF-295 CNS, 119%. Besides, the growth with SF-539 CNS was 98.3%; in the assay on UACC-257 melanoma it was 101%; with M14 melanoma, 99.7%.

As to `O=S(=O)(O)C(Nc1ccccc1)c1ccccc1` (configuration not stated), the growth in the assay on DU-145 prostate is 110%; in the assay with K-562 leukemia it was 87.6%; in the assay on MDA-MB-231 breast it was 99.1%; with SF-268 CNS, 107%; in the assay on SF-295 CNS, 107%; in the assay on SF-539 CNS, 93.6%. Besides, the values for the growth in the assay with UACC-257 melanoma and in the assay with M14 melanoma were 140% and 98.7%, respectively.

Consider `Cc1nc2ccccc2c2nnc(SCC(=O)N(Cc3ccccc3)c3ccccc3)n12`, for which the growth was 85.9% in the assay with K-562 leukemia; 92.1% with MDA-MB-231 breast; 94.6% in the assay on SF-268 CNS; 88.2% with SF-295 CNS; 99.2% in the assay with SF-539 CNS; 92.8% in the assay with UACC-257 melanoma. In addition, the growth in the assay on M14 melanoma is 119%.

As for `Nc1ccc(NC(=O)c2cccc(N)c2)cc1`, the growth in the assay on DU-145 prostate is 108%; in the assay on MALME-3M melanoma it was 85.7%; in the assay with MDA-MB-231 breast, 97.1%; in the assay on SF-268 CNS it was 102%; in the assay on SF-295 CNS, 92.5%; in the assay on SF-539 CNS it was 96.3%. Further, in the assay with M14 melanoma, the growth was 104%.

For the molecule `Cc1ccccc1N=C(c1ccccc1)C1C(=O)c2ccccc2C1=O`, the growth is 61.8% with K-562 leukemia; 98.7% in the assay with MDA-MB-231 breast; 88.1% with SF-268 CNS; 93.6% in the assay with SF-295 CNS; 77.8% in the assay on SF-539 CNS; 96% in the assay on UACC-257 melanoma.

Regarding `Cc1cc(=O)[nH]c(NN=C2CCCC2)n1`, the growth is 112% with DU-145 prostate; 108% with MALME-3M melanoma; 102% in the assay on MDA-MB-231 breast; 121% in the assay with RXF 393 renal; 112% in the assay on SF-268 CNS; 108% in the assay on SF-295 CNS. Moreover, the growth was 107% in the assay with SF-539 CNS, 125% with UACC-257 melanoma and 112% with M14 melanoma.
